Results as given in PubChem BioAssay (NCI).
Compounds without any hit were thinned out: in the full panel of roughly 83,000, 20% have a hit.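 How to read the values: 0–100, growth inhibition (40 = 60% inhibited); 0, no net growth; -100 to 0, cell death (-40 = 40% of starting cells died; -100 = all dead).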 Calls of active or inactive are those of the source.

test system: HOP-92 NSCLC; assay: NCI-60 one-dose screen, 48 h (100 = growth as untreated, 0 = no growth, -100 = all killed); settings: 10 µM
Procedure: Growth inhibition of the HOP-92 human Non-Small Cell Lung tumor cell line is measured as a screen for anti-cancer activity. Cells are grown in 96 well plates and exposed to the test compound for 48 hours. Compounds are tested at a single concentration, which is 10^-5 M for most compounds. The reported endpoint is percent growth (GI% or GIPRCNT), where numbers from 0 - 100% represent growth inhibition, and numbers from -100% - 0 represent cell death. For example, a value of 40 represents 60% growth inhibition. A value of 0 means no net growth occurred over the course of the experiment. A value of -40 indicates 40% of cells at the beginning of the experiment died by the end of the experiment. A value of -100 means all cells are dead at the end of the experiment.
NCI-60 Human Tumor Cell Lines Screen was performed using the standard one-dose NCI protocol, which is described in more detail at https://dtp.cancer.gov/discovery_development/nci-60/default.htm.
Compounds with GIPRCNT values below 10 were considered active. Activity score was based on GIPRCNT using the following formula: […]
Score is 0 for GIPRCNT values of 100 or above, 50 for GIPRCNT values of 0, and 100 for GIPRCNT values of -100.

Row | Compound | growth
1 | COc1ccccc1NC1=C(Cl)C(=O)c2nc(C)ccc2C1=O | -83.8% (active)
2 | CCOC(=O)c1c(N)c(C#N)cn1-c1cc(OC)c(OC)c(OC)c1 | 79.1% (inactive)
3 | CCOP(=O)(OCC)OC[C@]12CCC(C)(C)C=C1[C@H]1CC[C@@H]3[C@@]4(C)CC[C@H](OP(=O)(OCC)OCC)C(C)(C)[C@@H]4CC[C@@]3(C)[C@]1(C)CC2 | -65.2% (active)
4 | COC[C@]12CCC(C)(C)C[C@H]1C1=CC[C@@H]3[C@@]4(C)CCCNC(C)(C)[C@@H]4CC[C@@]3(C)[C@]1(C)CC2 | -3.83% (active)
5 | C=CCn1c(SCC(=O)Nc2ccc(C(=O)/C=C/c3ccc(Br)cc3)cc2)nnc1-c1c[nH]c2ccccc12 | 86.4% (inactive)
6 | NC/C(=C/F)COc1ccc2nc(NCc3cccnc3)oc2c1 | 116% (inactive)
7 | O=S(=O)(NCCCNc1nccc(-c2[nH]c(-c3ccccc3)nc2-c2ccc(Cl)c(O)c2)n1)c1cccc2ccccc12 | 51.4% (inactive)
8 | CCCCCCCn1cc2c(NCCc3ccccc3)ncnc2n1 | 94.2% (inactive)
9 | O=C(c1ccc(Cl)cc1)C1[C@H](c2ccc(Cl)cc2)[C@@H](c2ccccc2)NC12C(=O)Nc1ccccc12 (stereo not given in full) | 50.4% (inactive)
10 | Cc1ccc(-n2c(/C=C3\C(=O)Nc4ccccc43)ccc2CO)cc1 | 84.5% (inactive)
11 | CC(Nc1c(C#N)cnc2ccc(-c3cnc(N)nc3)cc12)c1ccccc1 (stereo not given) | -17.3% (active)
12 | N#Cc1cnc2ccc(-c3cnc(N)nc3)cc2c1N1CCc2cc(F)c(Cl)cc21 | -19% (active)
13 | COc1cc(OC)cc(C(=O)Nc2cccc(C#Cc3cccc4[nH]nc(N)c34)c2)c1 | 43% (inactive)
14 | CCN1CCN(Cc2ccc(C(=O)Nc3ccc(C)c(Oc4ccc(-c5[nH]nc6ncnc(N)c56)cc4)c3)cc2C(F)(F)F)CC1 | 70.3% (inactive)
15 | O=S(=O)(NCCNc1nccc(-n2cnc3ccccc32)n1)c1ccc(C(F)(F)F)cc1 | 54.9% (inactive)
16 | C=C(C=O)[C@@H]1CC[C@]2(COC(C)=O)CC[C@]3(C)C(CC[C@@H]4[C@@]5(C)CC[C@H](OC(C)=O)C(C)(C)[C@@H]5CC[C@]43C)[C@@H]12 (stereo not given in full) | -78.8% (active)
17 | ClC(Cl)c1nc(-c2ccco2)n2nc(-c3ccccc3)cc2n1 | -9.05% (active)
18 | Oc1cccc2ccc(-c3nnc(SCc4ccc(O)c5ncccc45)n3-c3ccccc3)nc12 | -0.323% (active)
19 | COc1ccc(-c2nn(-c3ccc(S(C)(=O)=O)cc3)cc2/C=N/O)cc1 | 98.8% (inactive)
20 | O=C(Nc1cccc(C(F)(F)F)c1)c1cc(-c2ccc(F)cc2F)ccc1O | -26.2% (active)

Row | Compound | growth
21 | CS(=O)(=O)Nc1cc(-c2ccc3ncc(C#N)c(Nc4cccc(Cl)c4F)c3c2)cnc1Cl | -25% (active)
22 | CCCCCc1ccc(S(=O)(=O)Nc2cccc(-c3csc(NC(=O)CCCCCN4CCN(C)CC4)n3)c2)cc1 | 29.8% (inactive)
23 | C=CC(=O)N1CCC=C(c2cc3c(N[C@H](C)c4ccccc4)ncnc3[nH]2)C1 | 38% (inactive)
24 | Nc1ncc(-c2ccc3ncnc(N4CCc5cc(F)c(Cl)cc54)c3c2)cn1 | -10.9% (active)
25 | O=C1[C@H]2Cc3c([nH]c4ccccc34)[C@@H](c3c(Cl)cccc3Cl)N2C(=O)CN1C1CCN(CC2CCCCC2)CC1 | 54.9% (inactive)
26 | O=C(c1ccc(O)cc1)[C@@H]1CN[C@@]2(C(=O)Nc3ccccc32)[C@H]1c1ccc(F)cc1 | 101% (inactive)
27 | CN1CCN(Cc2ccc(NC(=O)c3cncc(C#Cc4cnc5ccc(OCC(C)(C)O)nn45)c3)cc2C(F)(F)F)CC1 | -18.6% (active)
28 | CCn1c(SCC(=O)Nc2cccc(C(=O)/C=C/c3ccccc3Cl)c2)nc2ccccc2c1=O | 72.7% (inactive)
29 | C=C(C=O)[C@@H]1CC[C@]2(C)[C@H](CC=C3[C@H]4[C@@H](C)[C@H](C)CC[C@]4(C(=O)OC)CC[C@]32C)[C@@]1(C)CCC#N | -31.6% (active)
30 | COc1cc2c(cc1OC)C(Sc1ccc(C)cc1)c1c(nc(N)c(C#N)c1N)O2 (stereo not given) | -31.8% (active)
31 | O=C1Nc2ccccc2/C1=C/c1ccc(CO)n1-c1ccc(Cl)cc1 | 75.4% (inactive)
32 | Oc1[nH]c2ccccc2c1Nn1c(N=N/C=c2/ccc3c(c2)C=NN=3)n[nH]c1=S | 76.6% (inactive)
33 | COc1ccc([C@@H]2c3[nH]c4ccccc4c3C[C@H]3C(=O)N(C4CCN(CC5CCCCC5)CC4)CC(=O)N23)c(OC)c1 | 51.3% (inactive)
34 | Cn1ccnc1C(=O)/C=C/c1ccc(NC(=O)c2ccc(F)cc2)cc1 | 47.2% (inactive)
35 | N#Cc1c(-c2cccs2)cc(-c2cnccn2)nc1SCC(=O)Nc1ccc(Br)cc1 | 98.6% (inactive)
36 | Cc1cc(C)n(C(=O)c2sc(=S)n(-c3ccccc3)c2N=Nc2c(N)n[nH]c2N)n1 | 114% (inactive)
37 | Cc1noc(C)c1CSc1nc2ccccc2n1-c1ccccc1 | 74.7% (inactive)
38 | C=CCn1c(SCC(=O)Nc2ccc(C(=O)/C=C/c3cc(OC)c(OC)c(OC)c3)cc2)nnc1-c1c[nH]c2ccccc12 | 63.7% (inactive)
39 | c1ccc(C(c2nc3ncncc3[nH]2)N2CSc3nc4ncncc4n3C2)cc1 (stereo not given) | 64.9% (inactive)
40 | C[C@H](CCC(=O)NCc1ccc(C(=O)Nc2ccccc2N)cc1)[C@H]1CC[C@H]2[C@@H]3[C@@H](O)C[C@@H]4C[C@H](O)CC[C@]4(C)[C@H]3CC[C@]12C | 69.1% (inactive)
